In all, about 8,300 sequences were measured (“log2 fold change of degron read counts, EGFP-low vs EGFP+ sorted cells (limma voom), compound-induced degradation”: median about -1.1, highest 2% from about 3.2 on). For the sample, the highest values were picked, then their nearest neighbours and some sequences at random.
T1: CRBN, Q96SW2
T1 chain: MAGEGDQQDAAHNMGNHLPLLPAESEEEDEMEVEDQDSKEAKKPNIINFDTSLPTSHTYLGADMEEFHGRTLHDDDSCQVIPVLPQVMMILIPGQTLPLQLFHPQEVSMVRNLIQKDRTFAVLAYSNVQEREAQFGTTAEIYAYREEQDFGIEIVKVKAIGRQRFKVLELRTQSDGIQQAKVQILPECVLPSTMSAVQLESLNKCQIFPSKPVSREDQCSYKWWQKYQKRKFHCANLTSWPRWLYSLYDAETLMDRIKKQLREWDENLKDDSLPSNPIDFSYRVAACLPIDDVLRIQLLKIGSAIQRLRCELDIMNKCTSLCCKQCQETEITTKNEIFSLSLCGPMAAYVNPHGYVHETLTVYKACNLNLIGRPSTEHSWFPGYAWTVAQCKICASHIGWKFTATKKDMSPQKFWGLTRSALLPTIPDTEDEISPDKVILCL

B1: 46F_47Y_49N_50Q_52G_53R_54L_55F_67L_, Q9UKT9 (peptide)
chain: FYCNQCGRLFTQKGNLLRHIKL
B2: 46F_47K_49D_50V_52G_53A_54V_55F_67L_, Q9UKT9 (peptide)
chain: FKCDVCGAVFTQKGNLLRHIKL
B3: 46F_47V_49D_50Q_52G_53A_54E_55F_67L_, Q9UKT9 (peptide)
chain: FVCDQCGAEFTQKGNLLRHIKL
B4: 46F_47C_49N_50Q_52G_53A_54S_55F_67L_, Q9UKT9 (peptide)
chain: FCCNQCGASFTQKGNLLRHIKL
B5: 46L_47W_49E_50I_52G_53F_54L_55C_67L_, Q9UKT9 (peptide)
chain: LWCEICGFLCTQKGNLLRHIKL
B6: 46F_47K_49N_50I_52G_53A_54H_55F_67L_, Q9UKT9 (peptide)
chain: FKCNICGAHFTQKGNLLRHIKL
B7: 46F_47K_49D_50I_52G_53A_54I_55F_67L_, Q9UKT9 (peptide)
chain: FKCDICGAIFTQKGNLLRHIKL
B8: 46F_47G_49P_50V_52G_53A_54I_55F_67L_, Q9UKT9 (peptide)
chain: FGCPVCGAIFTQKGNLLRHIKL
B9: 46F_47R_49N_50V_52G_53A_54I_55F_67L_, Q9UKT9 (peptide)
chain: FRCNVCGAIFTQKGNLLRHIKL
B10: 46F_47Y_49N_50V_52G_53A_54I_55F_67L_, Q9UKT9 (peptide)
chain: FYCNVCGAIFTQKGNLLRHIKL
B11: 46F_47H_49P_50V_52G_53A_54I_55F_67L_, Q9UKT9 (peptide)
chain: FHCPVCGAIFTQKGNLLRHIKL
B12: 46F_47Q_49P_50V_52G_53A_54I_55F_67L_, Q9UKT9 (peptide)
chain: FQCPVCGAIFTQKGNLLRHIKL
B13: 46F_47F_49P_50V_52G_53A_54I_55F_67L_, Q9UKT9 (peptide)
chain: FFCPVCGAIFTQKGNLLRHIKL
B14: 46F_47Q_49N_50V_52G_53A_54I_55F_67L_, Q9UKT9 (peptide)
chain: FQCNVCGAIFTQKGNLLRHIKL
B15: 46F_47V_49P_50V_52G_53A_54I_55F_67L_, Q9UKT9 (peptide)
chain: FVCPVCGAIFTQKGNLLRHIKL
B16: 46F_47Q_49D_50I_52G_53A_54I_55F_67L_, Q9UKT9 (peptide)
chain: FQCDICGAIFTQKGNLLRHIKL
B17: 46F_47C_49D_50I_52G_53A_54I_55F_67L_, Q9UKT9 (peptide)
chain: FCCDICGAIFTQKGNLLRHIKL
B18: 46F_47R_49P_50V_52G_53A_54I_55F_67L_, Q9UKT9 (peptide)
chain: FRCPVCGAIFTQKGNLLRHIKL

Target: T1, CRBN, Q96SW2
Test: log2 fold change of degron read counts, EGFP-low vs EGFP+ sorted cells (limma voom), compound-induced degradation; higher = more compound-induced degradation of the degron-EGFP fusion; degrons are variants of IKZF1/3 zinc finger 2; compound dose not given here
Conditions: Jurkat, 18 h
[1] = compound: compound 19 (5-tert-butyl-thalidomide)
[2] = compound: compound 22 (5-morpholino-thalidomide)
[3] = compound: compound 33 (diphenyl IMiD analogue)
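Further: pooled lentiviral library of zinc finger degron-EGFP fusions in mCherry-positive Jurkat cells, FACS-sorted after compound exposure, with degron abundance counted by next-generation sequencing.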

Sequence	log2 fold change of degron read counts [1]	log2 fold change of degron read counts [2]	log2 fold change of degron read counts [3]	log2 fold change of degron read counts (compound: thalidomide)
B1	-1.45	-2.33	-2.01	-1.7
B2	-3.26	-3.42	-3.55	-2.43
B3	-3.02	-2.35	-2.96	-1.78
B4	-1.43	-1.92	-0.445	-1.53
B5	1.13	1.39	1.44	0.295
B6	-1.74	-2.18	-2.99	-1.98
B7	-2.93	-3.42	-2.93	-2.01
B8	3.73	2.12	2.5	0.899
B9	-1.97	-2.04	-0.492	-0.595
B10	-0.301	0.0156	-0.132	-1.44
B11	0.164	0.683	1.33	-0.0983
B12	-0.448	3.15	2.64	3.53
B13	1.97	2.07	0.852	0.24
B14	-1.8	1.3	1.44	3.37
B15	-1.21	0.225	1.42	1.3
B16	-1.32	2.34	1.7	3.47
B17	-0.218	0.0957	1.18	0.132
B18	-1.67	-0.943	0.606	0.832
